# High-throughput results from PubChem.
# gsp antag: antagonizes gsp, the McCune-Albright syndrome mutation; actives 0.4% (n = 340,000); gsp-mutant cells, cAMP HTRF, 30 min; Potency, µM (doses to about 76.9 µM), without a hit: at the top dose activity change, negative = inhibition, most hits filed as inhibitors; calls by dose curve; cell line not stated here;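 further: intracellular cAMP measured with PDE inhibitor Ro 20-1724 present during compound exposure; potency means the concentration at half of the fitted maximal effect; on the % scale 0 is the no-effect control and ±100 the full control effect; nearly all actives have a fitted effect of over 65% in size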
#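 Cells in G418 medium, seeded 16-24 h, 37C; buffer exchange to DPBS + 1 mM CaCl2, 0.5 mM MgCl2, 0.05% BSA; cpds in DMSO + […] (300 uM stock), 30 min 37C; HTRF cAMP detection.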
# TRPV1 ag: activates the human vanilloid receptor TRPV1. activation, % at 8.33 µM. TRPV1-expressing cells, Fluo-8 calcium influx, agonist mode. Q8NER1. actives 0.19% (n = 320,000); in the data active means activation above about 80%; inconclusive means between about 30% and that limit; further: 0% is about no effect
# Target sequence (Q8NER1 whole entry, looked up): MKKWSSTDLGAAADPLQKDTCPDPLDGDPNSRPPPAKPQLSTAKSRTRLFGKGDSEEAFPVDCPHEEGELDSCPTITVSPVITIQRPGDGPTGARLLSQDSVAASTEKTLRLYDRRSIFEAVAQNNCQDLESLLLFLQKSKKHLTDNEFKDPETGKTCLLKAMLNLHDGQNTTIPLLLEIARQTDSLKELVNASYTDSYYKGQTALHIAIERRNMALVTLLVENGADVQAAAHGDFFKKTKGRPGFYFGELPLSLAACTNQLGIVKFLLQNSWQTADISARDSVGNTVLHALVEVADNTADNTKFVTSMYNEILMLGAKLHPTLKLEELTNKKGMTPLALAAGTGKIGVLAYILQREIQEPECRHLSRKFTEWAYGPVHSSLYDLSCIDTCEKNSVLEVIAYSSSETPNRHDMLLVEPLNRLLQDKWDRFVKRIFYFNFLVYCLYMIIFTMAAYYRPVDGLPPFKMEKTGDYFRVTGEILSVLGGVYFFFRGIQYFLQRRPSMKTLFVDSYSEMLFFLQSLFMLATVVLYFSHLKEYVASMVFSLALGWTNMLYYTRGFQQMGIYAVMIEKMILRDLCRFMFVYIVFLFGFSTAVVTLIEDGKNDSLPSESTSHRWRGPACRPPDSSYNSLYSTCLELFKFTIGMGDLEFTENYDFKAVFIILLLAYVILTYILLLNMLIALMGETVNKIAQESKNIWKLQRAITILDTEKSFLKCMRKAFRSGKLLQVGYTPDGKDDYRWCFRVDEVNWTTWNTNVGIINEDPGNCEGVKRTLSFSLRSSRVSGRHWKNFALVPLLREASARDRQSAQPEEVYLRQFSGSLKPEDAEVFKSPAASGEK
#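 Fluo-8 calcium influx in TRPV1-expressing cells, kinetic read (ex 480/em 520 nm). Compound added and read 3 min for agonist activity, followed by capsaicin at EC20 final and 2 min further read for enhancement.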
# RXFP1 agonist: activates the human relaxin receptor RXFP1. Q9HBX9. HEK293T-RXFP1 cAMP TR-FRET, 30 min; response scale: percent of porcine relaxin response, buffer zero. Potency, µM (highest dose often 57.5 µM), inactives show at the highest dose activation, most hits filed as activators. actives 0.3% (n = 370,000). AID 2676; active means well fitted activation curve with a large enough effect; inconclusive means small, poorly fitted or top-dose-only effect; further: potency means the concentration at half of the fitted maximal effect; on the % scale 0 is the no-effect control and ±100 the full control effect; nearly all actives have a fitted effect of over 60% in size
#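 Agonist response is measured as cAMP accumulation in an RXFP1-transfected HEK293T line under PDE4 inhibition. Values are scaled between buffer-only and 29 nM porcine relaxin, and EC50s come from standard Hill equation fits.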
# TRPV1 PAM: human TRPV1 potentiation | Q8NER1 | TRPV1-expressing cells, Fluo-8 calcium influx, capsaicin EC20 potentiation | potentiation, % at 8.33 µM | actives 0.02% (n = 320,000) | AID 540277; in the data active means potentiation above about 80%; inconclusive means between about 30% and that limit; further: 0% is about no effect
#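 Cells expressing TRPV1 were dye-loaded with Fluo-8 and read kinetically: 10 s baseline, 3 min after compound (agonist portion), then 2 min after EC20 capsaicin (allosteric enhancer portion). Calcium-bound dye fluorescence at 480/520 nm.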
# RXFP1 antagonist: RXFP1 (human) relaxin receptor antagonism | HEK293-RXFP1, relaxin-stimulated cAMP HTRF, 30 min; active compounds read low | Q9HBX9 | activity change, negative = inhibition, % at 57.5 µM | AID 1259400 | actives 0.59% (n = 350,000);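 active means activity change of -60% or lower, but not beyond a set lower limit; inconclusive means change between -60% and -40%, or beyond the set limit; inactive means change above -40%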; further: on the % scale 0 is the no-effect control and ±100 the full control effect
# gsp ag: gsp mutant agonism; gsp mutant cells, cAMP HTRF, 30 min; Potency, µM (highest dose often 76.9 µM), without a hit: top-dose activation (cAMP increase), actives largely listed as activators; AID 624287; actives 0.13% (n = 340,000); active means well fitted activation curve with a large enough effect; inconclusive means small, poorly fitted or top-dose-only effect, or another doubt; inactive means no such curve, though single readings can be large or run the other way; cell line not stated here;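 further: phosphodiesterase inhibitor Ro 20-1724 added with compounds to block cAMP breakdown; potency means the concentration at half of the fitted maximal effect; nearly all actives have a fitted effect of over 60% in size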
#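 Cells in DMEM/10% FBS with G418 were pretreated with compounds in DMSO plus […] (300 uM stock) for 30 min at 37C. cAMP was measured by HTRF (cAMP-d2 plus anti-cAMP antibody-K) after 30 min at room temperature.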
# * = called active by the depositor; i = inactive; ? = inconclusive; · = not tested or not shown; [ ] = dose if it differs, or a comment. Hits are enriched below; roughly 1.1% of the tested compounds scored in any of these assays.
SMILES,gsp antag,TRPV1 ag,RXFP1 agonist,TRPV1 PAM,RXFP1 antagonist,gsp ag
O=C1/C(=C/c2ccccc2)SC(=S)N1CC(=O)N1CCCCC1c1cccnc1 (stereo not given),40µM*,0,-4%,5,7,30%
CC(Sc1ccc(S(=O)(=O)N2CCCCC2)cn1)C(N)=O (stereo not given),·,·,·,·,-3,-49%
CCCNC(=O)N1CCCN(S(=O)(=O)c2ccc3c(ccn3CC)c2)CC1,·,·,-1%,·,·,·
Cc1nnc(Nc2ccc(S(N)(=O)=O)cc2)c2ccccc12,23%,-3,25µM*,1,35,?
CCN(CC)c1ccc(NC(=O)c2cccn2-c2nnc(N3CCCCC3)s2)c(C)c1,·,·,-2%,·,-60*,·
O=C1C=CC(=O)N1Cc1ccncc1,1%,·,·,·,-4,7%
COCCN(C(=O)CSc1nnc(-c2ccncc2)n1C)c1c(N)n(CC(C)C)c(=O)[nH]c1=O,7%,·,·,·,·,-26%
CCC(C)Sc1cccc(-c2nc3ccc(Cl)cn3c2NCc2ccccc2)c1 (stereo not given),-3%,87*,6%,27,·,·
COc1ccc(/C=N/NC(=O)c2ccc3c(c2)OCO3)c(C(=O)O)c1OC,-9%,80*,-2%,-8,4,8%
CC1CCN(C(=O)CSc2ccc(-c3cccc([N+](=O)[O-])c3)nn2)CC1,28µM*,9,0%,-11,-14,9%[15.4 µM]
Cn1c(=O)c(C(=O)c2ccccc2)nc2ccccc21,-9%[15.4 µM],1,2%,13,-9,11%
Cc1cc(Cl)ccc1C(=O)C1CCCN(C(=O)c2cnn(C(C)C)c2)C1 (stereo not given),-12%,?,3%,-15,-17,-15%
CC(C)Cc1nc(N2CCN(C(=O)c3ccco3)CC2)c(C#N)c2c1CCCC2,?,?,2%,-16,-22,13%
O=C(CS(=O)(=O)c1ccc(Cl)cc1)Nc1nnc(-c2cccs2)o1,1%,1,3%,-5,-75*,?
Cc1ccc(-c2nnc(N3CCC(C)CC3)c3ccccc23)cc1,25µM*,22,0%,-2,-11,-61%
CC(C)(C)c1nnc(N/N=C/c2cc(Br)ccc2O)n(N)c1=O,28µM*,4,1%,-6,-88*,-6%
CCCCN(C(=O)CSc1ncn[nH]1)c1c(N)n(Cc2ccccc2)c(=O)[nH]c1=O,18%,3,-1%,2,-12,9%
CN(Cc1ccc(-n2cccn2)cc1)C(=O)c1cnn2c1NC(c1ccco1)CC2C(F)(F)F (stereo not given),32µM*,-5,3%,11,·,0%
CCOC(=O)c1ccc(NC(=O)CCc2nc(-c3cccc(C)c3)no2)cc1,35µM*,?,2%,-7,-21,-11%
CC(Sc1nccn1C)C(=O)Nc1ccccc1C#N (stereo not given),·,·,-1%,·,·,·
Cc1cccc[n+]1C1C(c2ccccc2)C(C#N)=C(C(=C=[N-])C#N)NC1(O)C1CC1 (stereo not given),18%,·,15%,·,21,?
Oc1ccc(N=Nc2nc(-c3ccccc3)c(-c3ccccc3)[nH]2)cc1,28µM*,?,0%,-8,-8,-16%
CC(C)(C)c1cc(CCC(=O)NCc2ccncc2)cc(C(C)(C)C)c1O,-5%,91*,-2%,-12,-14,0%
COc1ccc(S(=O)(=O)N2CCCCC2)cc1NC(=O)c1cnc(C)cn1,5%,-2,3%,4,2,-3%
CCOc1cc(CNc2ccc(N3CCCCC3)cc2)cc(Br)c1OCC(=O)NC(C)(C)C,-9%,?,3%,-13,-5,-2%
SMILES,gsp antag,TRPV1 ag,RXFP1 agonist,TRPV1 PAM,RXFP1 antagonist,gsp ag
O=C(NCCCCc1ccccc1)c1nn(-c2ccccc2)nc1CO,·,·,0%,·,-69*,·
COc1ccc(OCC(=O)N2CCN(c3nnc(-c4ccccc4)c4ccccc34)CC2)cc1,40µM*,13,2%,-7,13,13%
CC(NCC(O)COCCC12CC3CC(CC(C3)C1)C2)c1ccccc1 (stereo not given),1%,0,1%,2,-62*,?
C/C(=N/OCC(=O)NCCCCCCNC(=O)CO/N=C(/C)c1cccs1)c1cccs1,-17%,8,-2%,-6,-11,10%
O=C(c1ccc(C(F)(F)F)cc1)C1CCCN(C(=O)CCc2ccncc2)C1 (stereo not given),-26%,87*,1%,-14,-2,-4%
Cc1cc2c(=O)oc(-c3ccccc3Br)nc2s1,35µM*,8,-1%,5,-13,1%[15.4 µM]
CCC(C(=O)Nc1ccccc1OC)n1nc(C)c2sc3ccccc3c2c1=O (stereo not given),·,·,?,·,-36,·
Cc1cc(CCCOc2c(C)cc(-c3noc(C(F)(F)F)n3)cc2C)on1,·,·,·,·,-29,·
Cc1ccc(-n2nc3c(N4CCC(C(=O)NC5CCC(C)CC5)CC4)nnc(C)c3c2C)cc1 (stereo not given),·,·,1%,·,-25,·
O=C(Nc1ccccc1)c1csc(-c2ccccc2)n1,-9%,85*,3%,23,2,0%[15.4 µM]
Cc1ccc2nc(C)cc(C(=O)N3CCCC(N4CCN(c5ccccc5C)CC4)C3)c2c1 (stereo not given),-8%,15,5%,-6,-2,-44%
NC1(c2ccc(-c3nc4ccn5c(=O)[nH]nc5c4cc3-c3ccccc3)cc2)CCC1,·,·,·,·,-62*,·
CC[C@]1(O)C[C@H]2CN(CCc3c([nH]c4ccccc34)[C@@](C(=O)OC)(c3cc4c(cc3OC)N(C=O)[C@H]3[C@@](O)(C(=O)OC)[C@H](OC(C)=O)[C@]5(CC)C=CCN6CC[C@]43[C@@H]65)C2)C1,·,·,·,·,11,·
N#CSCC(=O)O,·,·,·,·,-21,·
CN(C)c1ccc(N/C=C/C(=O)c2ccco2)cc1,-29%,?,1%,-24,-64*,3%
CCN(CC)S(=O)(=O)c1cc(NC(=O)c2ccc(Br)s2)ccc1C,-28%,83*,0%,-12,?,16%[15.4 µM]
O=c1c2ccsc2ncn1Cc1cccc(C(F)(F)F)c1,-2%,3,3%,1,16,13µM*
Cc1nc2ccc([N+](=O)[O-])cc2c(=O)n1Cc1cccc(F)c1,10%,0,23%,5,-9,14µM*
COc1ccc(-c2csc(N3CCN(C(=O)c4ccco4)CC3)n2)cc1,50µM*,·,1%,·,-6,-97%
Cc1ccc(SCc2c(C(=O)N/N=C/c3ccc4c(c3)OCO4)nnn2-c2nonc2N)cc1,?,5,2%,3,-5,-14%
CC1CN(CCN2CC(C)N(C=O)CC2C)C(C)CN1C=O (stereo not given),4%,·,·,·,-2,-6%[15.4 µM]
Cc1cc(OCC(C)C)ccc1/C(O)=C1/C(=O)C(=O)N(Cc2cccnc2)C1c1ccncc1 (stereo not given),14%,2,?,0,23,5.6µM*
Cc1cc(-c2ccccc2)nc(N/N=C/c2ccc(O)cc2)n1,-15%,?,-2%,11,-77*,1%[15.4 µM]
